Source: PubChem BioAssay AID1117319 (Southern Research Institute, 2015)
Where “and” joins values, the source holds several entries; their conditions need not be identical. Equal entries are not always repeated. About 1,500 (0.58%) of roughly 260,000 compounds were called active. Another 5% or so got no clear call; they are omitted.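 How the source made its calls: active means inhibition above a set limit at one or more doses, reproduced on every date tested; inconclusive means results disagree between test dates, or hit never tested in dose response; inactive means the rest.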 The list is a sample of the results. Results with a measured potency or affinity are listed apart.

molecular target: Virion infectivity factor (Human immunodeficiency virus type 1 group M subtype B (isolate BH10)) + Virion infectivity factor (Human immunodeficiency virus type 1 group M subtype B (isolate BRU/LAI)) + Virion infectivity factor (Human immunodeficiency virus type 1 group M subtype B (isolate PCV12)) + Virion infectivity factor (Human immunodeficiency virus type 1 group M subtype B (isolate HXB2)) + DNA dC->dU-editing enzyme APOBEC-3G (Homo sapiens) (UniProt P69720+P69721+P69722+P69723+Q9HC16); experiment: HIV-1 Vif–A3G interaction blockers – biochemical, TR-FRET, GST-Vif 1-94, biotin-A3G peptide, dose response retest, primary screen (AID 1117319); details: TR-FRET GST-Vif / biotin-A3G peptide binding; stronger effect = higher value;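 further: Vif residues 1-94 fused to GST binding biotinylated APOBEC3G peptide 110-148; 0% = full assay without inhibitor and 100% = GST in place of GST-Vif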

SMILES	inhibition
COc1ccc(C(=O)Cn2nnc(-c3ccccc3NC(=O)C3CCCCC3)n2)cc1	-3.13% (inactive)
Cc1ccc(OCCCN2C(=O)C(=O)c3cc(C)ccc32)cc1	-4.93% (inactive)
Cn1nnnc1SCCNS(=O)(=O)c1ccccc1	2.62% (inactive)
Cc1ccc(Nc2cnn(C34CC5CC(CC(CC(=O)O)(C5)C3)C4)c(=O)c2Cl)cc1	-0.2% (inactive)
Cc1cccc(Nc2cnn(C34CC5CC(CC(CC(=O)O)(C5)C3)C4)c(=O)c2Cl)c1	5.69% (inactive)
O=c1[nH]nc(Cc2ccc3ccccc3n2)c2ccccc12	-4.55% (inactive)
COC(=O)N1CCN(c2ccc(C(C)=O)cc2)CC1	5.12% (inactive)
Cc1ccc(NC(=O)C2CCCN(S(=O)(=O)c3cnc[nH]3)C2)c(Br)c1 (centres undefined)	1.69% (inactive)
COc1ccc(C(=O)Nc2nc(CC(=O)NCCc3cccc(OC)c3)cs2)cc1	0.4% (inactive)
COc1cc(O)cc(/C=C/c2ccccc2)c1	6.25% (inactive)
COc1cc(/C=C/c2ccc(O)cc2)cc(OC)c1	0.21% (inactive)
CNS(=O)(=O)c1cccc(C(=O)OCC(=O)NC(C)CCc2ccccc2)c1 (centres undefined)	1.38% (inactive)
COC(=O)c1ccc(-n2nnnc2SC)cc1	6.93% (inactive)
CCOc1ccc(NC(=O)N[C@@H](Cc2ccccc2)C(=O)O)cc1	3.58% (inactive)
O=C(CC1Nc2cccc3cccc(c23)NC1=O)Nc1ccc(F)cc1 (centres undefined)	19.5% (inactive)
CC(=O)Nc1ccc(NC(=O)CC2Nc3cccc4cccc(c34)NC2=O)cc1 (centres undefined)	18% (inactive)
Cc1ccc(C)c(CSc2nnc(C)c(=O)[nH]2)c1	-5.37% (inactive)
Cc1nn(CC#N)c(=O)n1-c1ccc(F)cc1	0.42% (inactive)
O=C(CCS(=O)(=O)c1ccc(Cl)cc1)N1CCN(c2ccc(F)cc2)CC1	-4.61% (inactive)
O=C(CCS(=O)(=O)c1ccc(Br)cc1)N1CCN(c2ccc(Cl)cc2)CC1	5.94% (inactive)
COc1ccc(CCN2CCCn3c2nc2c3c(=O)n(CC(N)=O)c(=O)n2C)cc1OC	-0.32% (inactive)
NS(=O)(=O)c1ccc(Cl)cc1[N+](=O)[O-]	-11.6% (inactive)
COc1ccc(N(CN2C(=O)C3CC=CCC3C2=O)C(=O)c2ccco2)cc1 (centres undefined)	18.2% (inactive)
O=C1CCC(=O)N1CN(C(=O)c1ccco1)c1ccc(Cl)c(Cl)c1	3.26% (inactive) and 3.71% (inactive)

SMILES	inhibition
CCc1nn2c(=O)cc(COc3ccc(/C=C4\C(=N)N5N=C(C)SC5=NC4=O)cc3)nc2s1	-5.78% (inactive)
Oc1c(CN2CCOCC2)ccc(CN2CCOCC2)c1O	30.9% (inactive)
Oc1c(CN2CCOCC2)cc(CN2CCOCC2)c(O)c1CN1CCOCC1	4.15% (inactive)
CC1(C)Cc2ccccc2C2CC(O)C(=O)N21 (centres undefined)	4.18% (inactive)
CC(=O)N1Cc2ccccc2C(C)CC12CCCC2 (centres undefined)	-6.77% (inactive)
NC(=O)c1ccc[n+](Cc2ccc(-c3ccccc3)cc2)c1	8.95% (inactive)
Cc1ccc(CN2C(=O)c3ccccc3NC2c2cc(Br)ccc2O)cc1 (centres undefined)	-3.39% (inactive)
CCOC(=O)C(C)(C)Sc1ncnc2nc[nH]c12	-1.07% (inactive)
CCCCCCCCOC(=O)c1cc([N+](=O)[O-])c(Sc2ncnc3nc[nH]c23)c([N+](=O)[O-])c1	29.5% (inactive)
CCn1c(SCC(=O)NCCc2ccccc2)nc2sc3c(c2c1=O)CCN(C)C3	14.3% (inactive)
COc1ccccc1CCc1nnc(CCC(=O)NCC[C@@H]2C[C@@H]3C=C[C@H]2C3)o1	2.31% (inactive)
O=C(c1ccco1)N1CCN(Cc2cc(=O)c(OCc3ccccc3Cl)co2)CC1	-9.22% (inactive)
N#CC(C#N)=C1C=C2C=C(N3CCCCCC3)CCC2CC1 (centres undefined)	8.28% (inactive)
N#CC1=C(N)C2=CCCC[C@H]2[C@H](c2ccc(Br)cc2)C1(C#N)C#N	4.38% (inactive)
Cc1nc(C(=O)O)nn1-c1cc(Cl)ccc1Cl	2.06% (inactive)
Cc1cccc(N(C(=O)CNC(=O)c2ccco2)C(C(=O)NC2CCCC2)c2cccnc2)c1 (centres undefined)	-6.56% (inactive)
CN(C)S(=O)(=O)c1cccc(NC(=O)CSc2nncn2-c2ccccc2)c1	1.63% (inactive)
COc1cc([C@H]2[C@@H]3CCCC[C@]3(O)CCN2Cc2ccccc2F)ccc1O	4.71% (inactive)
O=C(CN1CC(=O)Oc2ccccc21)OCC(=O)c1cccc(Br)c1	20.7% (inactive)
O=c1cc(-c2ccccc2)c2c([nH]1)CCCC2	-2.63% (inactive)
O=c1cc(O)c(-c2ccccc2Cl)c(Cl)[nH]1	-2.11% (inactive)
CC(c1ccccc1)n1c(SCC(=O)Nc2ccccc2)n[nH]c1=O (centres undefined)	-10.8% (inactive)
CCN(CC)c1ccc(C2Nc3cccc4cccc(c34)N2)c(O)c1	6.26% (inactive)
Oc1ccccc1C1Nc2cccc3cccc(c23)N1	20% (inactive)

SMILES	inhibition
Cc1ccc(-c2cc3cccc[n+]3cc2-c2ccc(C)cc2)cc1	10.5% (inactive)
Cc1csc2cc(-c3cccc([N+](=O)[O-])c3)c(-c3cccc([N+](=O)[O-])c3)c[n+]12	1.42% (inactive)
Cn1nccc1C(=O)Nc1ccc2c(c1)OCO2	-8.05% (inactive)
O=C(CSc1nnc2scc(-c3ccc(Cl)cc3)n12)NCc1ccc2c(c1)OCO2	31.6% (inactive)
Cc1c(NC(=O)CN2CCN(c3ccc(F)cc3)CC2)c(=O)n(-c2ccccc2)n1C	-4.9% (inactive)
Cc1c(NC(=O)CN2CCN(c3ccccc3)CC2)c(=O)n(-c2ccccc2)n1C	2.33% (inactive)
C=CCn1c(=O)c2ccccc2n2c(SCc3nc4ccccc4s3)nnc12	0.94% (inactive)
Cc1oc(-c2ccccc2F)nc1CS(=O)CC(=O)NCc1ccccc1 (centres undefined)	-9.75% (inactive)
Nn1cnnc1N/N=C/c1ccc(Cl)cc1Cl	-0.88% (inactive)
COc1ccc(-c2cc(C(=O)Nc3c(C)n(C)n(-c4ccccc4)c3=O)no2)cc1	-3.59% (inactive)
Cc1c(NC(=O)c2cc(-c3ccccc3)on2)c(=O)n(-c2ccccc2)n1C	-2.53% (inactive)
COc1ccc(-c2cc(C(=O)Nc3c(C)n(C)n(-c4ccccc4)c3=O)no2)cc1OC	-4.54% (inactive)
Cc1ccc(-c2cc(C(=O)Nc3c(C)n(C)n(-c4ccccc4)c3=O)no2)cc1	-0.77% (inactive)
Cc1ccc(NC(=O)C2CC(O)CN2C(=O)OCc2ccccc2)cc1C (centres undefined)	-2.11% (inactive)
CCc1nn2c(NCCOC)cc(C)nc2c1-c1ccc(F)cc1	-2.39% (inactive)
CC1CCCCC1NC(=O)Cn1nnc2ccccc2c1=O (centres undefined)	-5.45% (inactive)
CCCN(C(=O)COc1ccc(C(C)=O)cc1OC)C1CCS(=O)(=O)C1 (centres undefined)	-0.07% (inactive)
CC(C)OCCCNCc1cccs1	-0.18% (inactive)
CCSC1=N/C(=C\c2ccc(-c3ccccc3[N+](=O)[O-])o2)C(=O)S1	13.5% (inactive)
CCCSC1=N/C(=C\c2ccsc2)C(=O)S1	0.21% (inactive)
C=CCSC1=N/C(=C\c2ccc(C(=O)O)cc2)C(=O)S1	-15.6% (inactive)
C=CCSC1=N/C(=C\c2ccsc2)C(=O)S1	2.35% (inactive)
CCCSC1=N/C(=C\c2ccc3c(c2)OCO3)C(=O)S1	27% (inactive)
CCOc1c(OC(C)=O)ccc(/C=C2\N=C(SCC)SC2=O)c1[N+](=O)[O-]	9.49% (inactive)

SMILES	inhibition
COc1ccccc1NC(=O)NCCN1C(=O)C2C3C=CC(C3)C2C1=O (centres undefined)	4.08% (inactive)
CCOC(=O)c1c(-c2ccc(Cl)cc2)cn2ccccc12	13.8% (inactive)
COc1ccc(OC)c(NC(=O)c2ccccc2N(Cc2ccccc2)S(C)(=O)=O)c1	7.69% (inactive)
CC(OC(=O)c1ccc(Cl)nc1)C(=O)NC1(C#N)CCCCC1 (centres undefined)	2.48% (inactive)
COc1cccc(C(=O)NCC(c2ccc3c(c2)OCO3)N2CCN(c3ccc(F)cc3)CC2)c1 (centres undefined)	-2.23% (inactive)
CC(=O)N1CCOc2ccc(S(=O)(=O)NCCc3cccc(C)c3)cc21	2.22% (inactive)
Cc1ccc2cc(CN(Cc3ccc4c(c3)OCO4)Cc3nnnn3Cc3ccco3)c(=O)[nH]c2c1C	-12.9% (inactive) and 10.6% (inactive)
Cc1ccc2cc(CN(CCN3CCOCC3)Cc3nnnn3Cc3ccco3)c(=O)[nH]c2c1C	11.1% (inactive)
COC(=O)c1ccc(Cn2nc(C)c(Cl)c2C)o1	3.48% (inactive)
Clc1cccc(CON/C=N/c2ncnc3sccc23)c1	-6.38% (inactive)
CC(=O)Nc1ccccc1OCC(=O)NCCC1=CCCCC1	-8.53% (inactive)
CCN(CC)c1ccc2c(C)c(Cl)c(=O)oc2c1	-11.9% (inactive)
CCN(CC)c1ccc2cc(C=O)c(=O)oc2c1	24.5% (inactive)
CC(C)N=C1SCC(C)(/C=N/O)S1 (centres undefined)	5.98% (inactive)
O=C1[C@@H]2C(Cc3ccc(O)cc3)NC3(C(=O)Nc4ccc(F)cc43)[C@@H]2C(=O)N1c1ccccc1 (some centres undefined)	-9.27% (inactive)
O=C1[C@@H]2[C@H](Cc3ccc(O)cc3)N[C@]3(C(=O)Nc4ccccc43)[C@@H]2C(=O)N1c1ccc(F)cc1	3.97% (inactive)
CCN=C1SC(CC(N)=O)C(=O)N1CC (centres undefined)	9.83% (inactive)
Cc1nc(N2CCN(C(=O)c3ccco3)CC2)nc2c1C(=O)CC(C)C2 (centres undefined)	-2.42% (inactive)
COc1ccc(Cl)cc1NC(=O)c1cnccn1	3.9% (inactive)
Cc1nc(N)c(C#N)c(-c2ccc3c(c2)OCO3)c1C	-4.59% (inactive)
Cc1c(C)n(C(=O)CSc2ncn[nH]2)c2ccccc12	-2.61% (inactive)
Cc1[nH]c2ccccc2c1C(=O)CSc1nc2ccccc2[nH]1	30.3% (inactive)
